# Where “and” joins values, the source holds several entries; their conditions need not be identical. Identical values can stand only once. Inconclusive results are not listed. A call without a number means that no potency is given here. Unmarked numbers belong to inactive results. Calls of active or inactive are those of the source. Calls follow the shape of the dose curve; as a rule, active = well fitted curve in the direction sought with a large enough effect in the repeat runs; inconclusive = weak or mixed curves; inactive = no such curve, though single readings can be large; an effect the other way counts as inactive or inconclusive.
# Experiments:
# [1] = A CellTox Green Cytotoxicity Assay to monitor cytotoxicity in HEK293 cells - 40 hour (AID 1224871); also: nearly all actives have a fitted effect of over 45% in size
# Procedure, shortened: (§1)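 Each value comes from one timepoint of a single continuous run in which HEK293 cells with CellTox Green were exposed to compound for up to 40 h at 37 C, dye fluorescence rising with cell death.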
# [2] = qHTS RealTime-Glo MT Cell Viability Assay in HEK293 cells - 16 hour (AID 1224872); also: nearly all actives have a fitted effect of over 50% in size; also: potency is read from the fitted curve at half-maximal effect; as to activity change, negative = cytotoxicity: top concentration of the series differs between compounds
# Procedure, shortened: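 HEK293 cells seeded with NanoLuc/prosubstrate reagent, rested 5 h at 37 C, then dosed and kept at 37 C up to 40 h. Nonlytic real-time luminescence from viable cells read at 0, 8, 16, 24, 32 and 40 h.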
# [3] = qHTS RealTime-Glo MT Cell Viability Assay in HepG2 cells - 8 hour (AID 1224873); also: nearly all actives have a fitted effect of over 55% in size; also: potency is read from the fitted curve at half-maximal effect
# Procedure, shortened: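 Real-time viability: cells seeded at 600 per well together with NanoLuc and cell-permeant prosubstrate, compounds added after 5 h incubation. Luminescence tracked at 0, 8, 16, 24, 32 and 40 h of exposure.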
# [4] = qHTS RealTime-Glo MT Cell Viability Assay in HEK293 cells - 40 hour (AID 1224874); conditions: RealTime-Glo luminescence; max response: stronger effect = lower value; also: nearly all actives have a fitted effect of over 50% in size; also: potency is read from the fitted curve at half-maximal effect
# Procedure, shortened: (§2)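 qHTS format; HEK293 cells with NanoLuc/prosubstrate reagent, 37 C/5% CO2 for 5 h pre-dosing; compounds 23 nL in DMSO; luminescence at each time point reflects viable cells.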
# [5] = A CellTox Green Cytotoxicity Assay to monitor cytotoxicity in HEK293 cells - 24 hour (AID 1224875); also: series mostly up to about 77 µM; nearly all actives have a fitted effect of over 45% in size
# Procedure, shortened: as §1
# [6] = A CellTox Green Cytotoxicity Assay to monitor cytotoxicity in HepG2 cells - 16 hour (AID 1224876); also: nearly all actives have a fitted effect of over 45% in size
# Procedure, shortened: (§3)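 Continuous culture of HepG2 cells with a membrane-impermeant DNA dye; rising fluorescence marks dead cells. Compound exposure lasted up to 40 h at 37 C, with reads every 8 h from 0 h.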
# [7] = qHTS RealTime-Glo MT Cell Viability Assay in HepG2 cells - 32 hour (AID 1224877); also: nearly all actives have a fitted effect of over 55% in size; also: potency is read from the fitted curve at half-maximal effect
# Procedure, shortened: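 HepG2 cells (600/well) were dispensed with RealTime-Glo reagents, incubated 5 h at 37 °C, then treated with compounds in DMSO for up to 40 h. Nonlytic NanoLuc luminescence reflecting viable cells was read at each stated time point.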
# [8] = A CellTox Green Cytotoxicity Assay to monitor cytotoxicity in HepG2 cells - 24 hour (AID 1224878); also: nearly all actives have a fitted effect of over 45% in size
# Procedure, shortened: as §3
# [9] = qHTS RealTime-Glo MT Cell Viability Assay in HEK293 cells - 0 hour (AID 1224880); also: nearly all actives have a fitted effect of over 45% in size; also: potency is read from the fitted curve at half-maximal effect; as to activity change, negative = cytotoxicity: top concentration of the series differs between compounds
# Procedure, shortened: as §2
# [10] = A CellTox Green Cytotoxicity Assay to monitor cytotoxicity in HepG2 cells - 40 hour (AID 1224879); also: nearly all actives have a fitted effect of over 40% in size
# Procedure, shortened: as §3
structure (smiles),measurement,setting,value
CC[C@H](NC(=O)c1cc(F)ccc1NS(=O)(=O)c1cccc2cccnc12)c1ccccc1,Potency,[1],inactive
same,Potency,[2],inactive
same,Potency,[3],41.3 µM (active)
same,max response,[4],-13%
same,Potency,[5],inactive
same,Potency,[6],inactive
same,Potency,[7],52 µM (active)
same,Potency,[8],inactive
same,Potency,[9],23.2 µM (active)
C[Si](NC1CCCCC1)(NC1CCCCC1)NC1CCCCC1,Potency,[1],inactive
same,Potency,[2],inactive
same,Potency,[3],inactive
same,max response,[4],-24.6%
same,Potency,[5],inactive
same,Potency,[6],inactive
same,Potency,[7],inactive
same,Potency,[8],inactive
same,Potency,[10],inactive
same,Potency,[9],inactive
CC#N,Potency,[1],inactive
same,Potency,[2],inactive
same,Potency,[3],inactive
same,max response,[4],1.57%
same,Potency,[5],inactive
same,Potency,[6],inactive
same,Potency,[7],inactive
same,Potency,[8],inactive
same,Potency,[10],inactive
same,Potency,[9],inactive
O=C(C(=O)c1ccccc1)c1ccccc1,Potency,[1],inactive
same,Potency,[2],inactive
same,Potency,[3],inactive
same,max response,[4],3.7%
same,Potency,[5],inactive
same,Potency,[6],inactive
same,Potency,[7],inactive
same,Potency,[8],inactive
same,Potency,[10],inactive
same,Potency,[9],inactive
CCCCCCCCCCCCCCCCBr,cytotoxicity increase,[1],-0.351% [at 15.8 µM]
same,"activity change, negative = cytotoxicity",[2],6.53% [at 15.8 µM]
same,"viability change, negative = cytotoxic",[3],2.68% [at 15.8 µM]
same,max response,[4],4.08%
same,activity change,[5],"2.71% [at 15.8 µM, stronger effect = higher value]"
same,cytotoxicity increase,[6],-3.1% [at 15.8 µM]
same,"activity change, negative = cytotoxic",[7],2.91% [at 15.8 µM]
same,cytotoxicity,[8],-6.35% [at 15.8 µM]
same,cytotoxicity increase,[10],-7.84% [at 15.8 µM]
same,"activity change, negative = cytotoxicity",[9],6.45% [at 15.8 µM]
CCCCCCCC/C=C\CCCCCCCC(=O)OC,Potency,[1],inactive
same,Potency,[2],inactive
same,Potency,[3],inactive
same,max response,[4],5.42%
same,Potency,[5],inactive
same,Potency,[6],inactive
same,Potency,[7],inactive
same,Potency,[8],inactive
same,Potency,[10],inactive
same,Potency,[9],inactive
Nc1c(I)cc(I)c(C(=O)N(CCC(=O)O)c2ccccc2)c1I,Potency,[1],inactive
same,Potency,[2],inactive
same,Potency,[3],inactive
same,max response,[4],-10.8%
same,Potency,[5],inactive
same,Potency,[6],inactive
same,Potency,[7],inactive
same,Potency,[10],inactive
same,Potency,[9],inactive
CC1=NN(c2ccc(C(=O)O)cc2)C(=O)C1,Potency,[1],inactive
same,Potency,[2],inactive
same,Potency,[3],inactive
same,max response,[4],-25.1%
same,Potency,[5],inactive
same,Potency,[6],inactive
same,Potency,[7],inactive
same,Potency,[8],inactive
same,Potency,[10],inactive
same,Potency,[9],inactive
COCCOC,Potency,[1],inactive
same,Potency,[2],0.932 µM (active)
same,Potency,[3],inactive
same,Potency,[4],0.83 µM (active)
same,Potency,[5],inactive
same,Potency,[6],inactive
same,Potency,[7],inactive
same,Potency,[8],inactive
same,Potency,[10],inactive
same,Potency,[9],inactive
CCCOC(=O)c1ccc(C(=O)OCCC)nc1,Potency,[1],inactive
same,Potency,[2],inactive
same,Potency,[3],inactive
same,max response,[4],7.22%
same,Potency,[5],inactive
same,Potency,[6],inactive
same,Potency,[7],inactive
same,Potency,[8],inactive
same,Potency,[10],inactive
same,Potency,[9],inactive
C=CCCCCCCCCCCCCCCCC,cytotoxicity increase,[1],-6.74% [at 6.97 µM]
same,"activity change, negative = cytotoxicity",[2],-3.07% [at 6.97 µM]
same,"viability change, negative = cytotoxic",[3],-17.7% [at 6.97 µM]
same,max response,[4],-5.15%
same,activity change,[5],"-1.9% [at 6.97 µM, stronger effect = higher value]"
same,cytotoxicity increase,[6],-18.8% [at 6.97 µM]
same,"activity change, negative = cytotoxic",[7],7.54% [at 6.97 µM]
same,cytotoxicity,[8],-19.1% [at 6.97 µM]
same,cytotoxicity increase,[10],-20.6% [at 6.97 µM]
same,"activity change, negative = cytotoxicity",[9],-0.1% [at 6.97 µM]
CCCCOC(=O)CCS,Potency,[1],inactive
same,Potency,[2],inactive
same,Potency,[3],inactive
same,max response,[4],5.96%
same,Potency,[5],inactive
same,Potency,[6],inactive
same,Potency,[7],inactive
same,Potency,[8],inactive
same,Potency,[10],inactive
same,Potency,[9],inactive
Cc1cc(C(=C2C=CC(=Nc3ccc(S(=O)(=O)O)cc3S(=O)(=O)O)C=C2)c2ccc(Nc3ccc(S(=O)(=O)O)cc3)cc2)ccc1N,Potency,[1],inactive
same,Potency,[2],inactive
same,Potency,[3],inactive
same,max response,[4],-3.61%
same,Potency,[5],inactive
same,Potency,[6],inactive
same,Potency,[7],inactive
same,Potency,[8],inactive
same,Potency,[10],inactive
same,Potency,[9],inactive
Oc1cc(O)c(Cl)cc1Cl,Potency,[1],inactive
same,Potency,[2],inactive
same,Potency,[3],inactive
same,max response,[4],17.2%
same,Potency,[5],inactive
same,Potency,[6],inactive
same,Potency,[7],inactive
same,Potency,[10],inactive
same,Potency,[9],inactive
Cc1ccnc2ccccc12,Potency,[1],inactive
same,Potency,[2],inactive
same,Potency,[3],inactive
same,max response,[4],6.48%
same,Potency,[5],inactive
same,Potency,[6],inactive
same,Potency,[7],inactive
same,Potency,[8],inactive
same,Potency,[10],inactive
same,Potency,[9],inactive
COc1cc2[nH]c(=O)[nH]c(=O)c2cc1OC,Potency,[1],inactive
same,Potency,[2],inactive
same,Potency,[3],inactive
same,Potency,[5],inactive
same,Potency,[6],inactive
same,Potency,[7],inactive
same,Potency,[8],inactive
same,Potency,[10],inactive
same,Potency,[9],inactive
CC1(C)O[C@@H]2C[C@H]3[C@@H]4CCC5=CC(=O)C=C[C@]5(C)[C@H]4[C@@H](O)C[C@]3(C)[C@]2(C(=O)CO)O1,Potency,[1],inactive
same,Potency,[2],inactive
same,Potency,[3],inactive
same,max response,[4],-1.67%
same,Potency,[5],inactive
same,Potency,[7],inactive
same,Potency,[10],inactive
same,Potency,[9],inactive
Nc1ccc(S(=O)(=O)O)c(N)c1,Potency,[1],inactive
same,Potency,[2],inactive
same,Potency,[3],inactive
same,max response,[4],-8.29%
same,Potency,[6],inactive
same,Potency,[7],inactive
same,Potency,[10],inactive
same,Potency,[9],inactive
O=S1OCCO1,Potency,[1],inactive
same,Potency,[2],inactive
same,Potency,[3],inactive
same,Potency,[5],inactive
same,Potency,[6],inactive
same,Potency,[7],inactive
same,Potency,[8],inactive
same,Potency,[10],inactive
same,Potency,[9],inactive
Cc1cc(OI)c(C(C)C)cc1-c1cc(C(C)C)c(OI)cc1C,Potency,[1],inactive
same,Potency,[2],inactive
same,Potency,[3],inactive
same,max response,[4],-0.141%
same,Potency,[5],inactive
same,Potency,[7],inactive
same,Potency,[8],inactive
same,Potency,[10],inactive
same,Potency,[9],inactive
CCC(=O)OC/C=C/c1ccccc1,Potency,[1],inactive
same,Potency,[2],inactive
same,Potency,[3],inactive
same,max response,[4],1.64% and -7.61%
same,Potency,[5],inactive
same,Potency,[7],inactive
same,Potency,[8],inactive
same,Potency,[10],inactive
same,Potency,[9],inactive
Cc1cnc(C)c(C)n1,Potency,[1],inactive
same,Potency,[2],inactive
same,Potency,[3],inactive
same,max response,[4],-11.2%
same,Potency,[6],inactive
same,Potency,[7],inactive
same,Potency,[8],inactive
same,Potency,[10],inactive
same,Potency,[9],inactive
